Reference: PubChem BioAssay (NCATS)
Inconclusive results are not listed. Activity calls are given as the source filed them. The call rests on the fitted dose curve; in most records, active means well fitted curve in the direction sought with a large enough effect; inconclusive means small, poorly fitted or top-dose-only effect, or another doubt; inactive means no such curve, though single readings can be large; an effect the other way counts as inactive or inconclusive.

Experiments:
[1] = Quantitative High-Throughput drug screen in 47 multiple myeloma cell lines against the NCATS MIPE library collection: KMS26_JCRB cell viability assay (AID 1918975); conditions: KMS26 myeloma cells viability, CellTiter-Glo ATP, 48 h; series mostly up to 45.8 µM; further: nearly all actives have a fitted effect of over 45% in size
How it was run: (§1)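 qHTS of the MIPE 4.0 collection: 500 myeloma cells/well, 48 h drug exposure at 37C in 5% CO2, then CellTiter-Glo for 5 min at room temperature before luminescence reading.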

[2] = Quantitative High-Throughput drug screen in 47 multiple myeloma cell lines against the NCATS MIPE library collection: MOLP8_DSMZ cell viability assay (AID 1918977); conditions: MOLP8 myeloma viability, CellTiter-Glo ATP luminescence, 48 h; series mostly up to 45.8 µM; further: nearly all actives have a fitted effect of over 45% in size
How it was run: (§2)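 Inhibition of viability over 48 h was scored by ATP content (CellTiter-Glo) in 500-cell wells. Zero and full viability were defined by media-only and DMSO-only wells.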

[3] = Quantitative High-Throughput drug screen in 47 multiple myeloma cell lines against the NCATS MIPE library collection: OCIMY1_PLB cell viability assay (AID 1918979); conditions: OCI-MY1 myeloma viability, CellTiter-Glo ATP, 48 h; series mostly up to 45.8 µM; further: nearly all actives have a fitted effect of over 35% in size;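 on viability: 100% = DMSO-only wells and 0% = cell-free media-only wells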
How it was run: as §2

[4] = Quantitative High-Throughput drug screen in 47 multiple myeloma cell lines against the NCATS MIPE library collection: KMS20_JCRB cell viability assay (AID 1918973); conditions: CellTiter-Glo ATP, 48 h; series mostly up to 45.8 µM; further: nearly all actives have a fitted effect of over 45% in size
How it was run: as §1

[5] = Quantitative High-Throughput drug screen in 47 multiple myeloma cell lines against the NCATS MIPE library collection: NCIH929_DSMZ cell viability assay (AID 1918978); conditions: NCI-H929 myeloma viability, CellTiter-Glo ATP, 48 h; series mostly up to 45.8 µM; further: nearly all actives have a fitted effect of over 35% in size
How it was run: as §2

[6] = Quantitative High-Throughput drug screen in 47 multiple myeloma cell lines against the NCATS MIPE library collection: MM1S_ATCC cell viability assay (AID 1918980); conditions: MM1S myeloma viability, CellTiter-Glo ATP luminescence, 48 h; series mostly up to 45.8 µM; further: nearly all actives have a fitted effect of over 45% in size
How it was run: as §2

[7] = Quantitative High-Throughput drug screen in 47 multiple myeloma cell lines against the NCATS MIPE library collection: KMS12PE_JCRB cell viability assay (AID 1918972); conditions: KMS12PE myeloma viability, CellTiter-Glo ATP, 48 h; series mostly up to 45.8 µM; further: nearly all actives have a fitted effect of over 30% in size;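 on viability: 100% = DMSO only wells and 0% = wells with media alone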
How it was run: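 Steps: seed 500 cells per well; pin-transfer MIPE 4.0 library; incubate 48 h at 37C, 5% CO2, humidified; add CellTiter-Glo, 5 min room temperature; read luminescence.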

[8] = Quantitative High-Throughput drug screen in 47 multiple myeloma cell lines against the NCATS MIPE library collection: KMS21BM_JCRB cell viability assay (AID 1918974); conditions: ATP luminescence, 48 h; viability: at 45.8 µM (top of the series)
How it was run: as §1

[9] = Quantitative High-Throughput drug screen in 47 multiple myeloma cell lines against the NCATS MIPE library collection: MMM1_PLB cell viability assay (AID 1918976); conditions: MMM1 myeloma cells viability, CellTiter-Glo, 48 h; series mostly up to 45.8 µM; further: nearly all actives have a fitted effect of over 35% in size
How it was run: as §2

[10] = Quantitative High-Throughput drug screen in 47 multiple myeloma cell lines against the NCATS MIPE library collection: MM1R_ATCC cell viability assay (AID 1918981); conditions: MM1R multiple myeloma cells, CellTiter-Glo viability, 48 h; series mostly up to 45.8 µM; further: nearly all actives have a fitted effect of over 35% in size
How it was run: as §2
Potency means the concentration at half of the fitted maximal effect.

O=C(Oc1ccc([N+](=O)[O-])cc1)N1CCC(C(O)(c2ccc3c(c2)OCO3)c2ccc3c(c2)OCO3)CC1
inactive: Potency [1] | Potency [2] | Potency [3]

C#C[C@]1(O)C=C[C@@H]2[C@@H]3CCC4=CC(=O)CC[C@@H]4[C@H]3CC[C@@]21CC
inactive: Potency [4] | Potency [1] | Potency [2] | Potency [5] | Potency [3] | Potency [6]

CCOC(=O)c1c(C(C#N)=CN)c2ccc(Cl)c(Cl)c2n1C
inactive: Potency [7] | Potency [3]
active: Potency [6] 23.5 µM

CC(=O)N(C)c1cccc(-c2ccnc3c(C(=O)c4cccs4)cnn23)c1
active: Potency [9] 2.96 µM
inactive: Potency [8] | Potency [1] | Potency [2] | Potency [3]

c1cc2c(cc1[C@H]1OC[C@H]3[C@H]1CO[C@H]3c1ccc3c(c1)OCO3)OCO2
inactive: Potency [4] | Potency [2] | Potency [5] | Potency [10]

C[C@]12CC[C@H]3[C@@H](CCC4=CC(=O)CC[C@@]43C)[C@H]1CC[C@H]2O
inactive: Potency [4] | Potency [2] | Potency [5] | Potency [6] | Potency [10]

C[C@]12CC[C@H](O)CC1=CC[C@H]1[C@H]3CCC(=O)[C@@]3(C)CC[C@@H]12
active: Potency [8] 11.8 µM | Potency [9] 4.69 µM
inactive: Potency [2] | Potency [5] | Potency [3]

CC=C(C)C(=O)O[C@H]1C(C)=C2[C@@H]3OC(=O)[C@@](C)(O)[C@@]3(O)[C@@H](OC(=O)CCC)C[C@](C)(OC(C)=O)[C@@H]2[C@@H]1OC(=O)CCCCCCC
active: Potency [1] 0.0296 µM | Potency [9] 0.0235 µM | Potency [2] 0.0418 µM | Potency [5] 0.332 µM | Potency [3] 0.105 µM | Potency [6] 0.0187 µM | Potency [10] 0.0166 µM

CCC(=O)OC1CCC2C3CCC4=CC(=O)CC[C@@]4(C)C3CC[C@]12C (stereo partly drawn)
inactive: Potency [1] | Potency [2] | Potency [3] | Potency [10]

O=C1CCC[C@@H]2[C@H]3CCCN4CCC[C@@H](CN12)[C@@H]34
inactive: Potency [1] | Potency [5]

CC(C)(C)[C@]1(O)C[C@@H]2OC(=O)C[C@@]23C(=O)O[C@@H]2OC(=O)[C@H](O)C213 (stereo partly drawn)
inactive: Potency [2] | Potency [5] | Potency [3] | Potency [6]

COC1=C[C@@H]2[C@@H]3Cc4ccc(OC)c(O)c4[C@]2(CCN3C)CC1=O
active: Potency [4] 1.66 µM | Potency [5] 1.66 µM | Potency [6] 1.66 µM
inactive: Potency [2]

CC(=O)OCC1=C(C(=O)O)N2C(=O)[C@@H](N)[C@@H]2SC1
inactive: Potency [2] | Potency [5] | Potency [3]

COC1=CC(C)=C[C@@H](C)[C@@H](O)[C@@H](C)CC(C)=CC=C[C@H](OC)[C@H]([C@@H](C)[C@@H](O)[C@H](C)[C@@]2(O)C[C@@H](O)[C@H](C)[C@@H](C(C)C)O2)OC1=O
active: Potency [4] 0.001 µM | Potency [1] 0.0033 µM | Potency [9] 10.5 µM | Potency [2] 0.0042 µM | Potency [3] 0.0037 µM | Potency [6] 1.48 µM | Potency [10] 1.66 µM

CC1=NN=C(c2ccc(N)cc2)c2cc3c(cc2C1)OCO3
active: Potency [8] 14.8 µM
inactive: Potency [1] | Potency [5]

O=C(Oc1ccc([N+](=O)[O-])cc1)N1CCN(Cc2cccc(Oc3ccccc3)c2)CC1
active: Potency [6] 11.8 µM
inactive: Potency [2] | Potency [10]

Cc1c(N)nc([C@H](CC(N)=O)NC[C@@H](N)C(N)=O)nc1C(=O)N[C@H](C(=O)N[C@@H](C)[C@H](O)[C@@H](C)C(=O)N[C@@H](C(=O)NCCc1nc(-c2nc(C(=O)NCCC[S+](C)C)cs2)cs1)[C@@H](C)O)C(O[C@H]1O[C@H](CO)[C@H](O)[C@@H](O)[C@@H]1O[C@H]1O[C@H](CO)[C@@H](O)[C@H](OC(N)=O)[C@H]1O)c1cnc[nH]1 (stereo partly drawn)
active: Potency [4] 0.935 µM | Potency [3] 13.2 µM | Potency [6] 20.9 µM

COc1ccc(N(C(=O)Oc2c(C)cccc2C)c2ccnc(Nc3ccc(N4CCN(C)CC4)cc3)n2)c(OC)c1
active: Potency [8] 0.235 µM | Potency [1] 1.48 µM | Potency [9] 3.72 µM | Potency [2] 3.72 µM | Potency [6] 4.69 µM | Potency [10] 2.35 µM
inactive: Potency [3]

O=C(N[C@H]1CN2CCC1CC2)c1ccc(Cl)cc1
active: Potency [8] 37.2 µM | Potency [6] 2.96 µM
inactive: Potency [1] | Potency [10]

C[C@H]1CCCC=CC2C[C@H](O)C[C@@H]2[C@H](O)C=CC(=O)O1 (stereo partly drawn)
inactive: Potency [4] | Potency [1] | Potency [2] | Potency [5] | Potency [3] | Potency [6]

CCN(CC)C(=O)c1ccc(C2=CC3(CCNCC3)Oc3cccc(O)c32)cc1
active: Potency [9] 10.5 µM
inactive: Potency [4] | Potency [1] | Potency [2] | Potency [5] | Potency [3]

CC(C)[C@H]1C(=O)N[C@H](CO)Cc2c[nH]c3cccc(c23)N1C
active: Potency [2] 0.166 µM
inactive: Potency [8] | Potency [1] | Potency [9] | Potency [5] | Potency [3]

CCOC(=O)c1cncn1[C@H](C)c1ccccc1
inactive: Potency [1] | Potency [5] | Potency [3] | Potency [10]
active: Potency [9] 7.43 µM

CC[C@H]1C=CC=CC[C@@H](C)[C@H](O)[C@@](C)(O)C(=O)[C@@H](C)[C@H](O)[C@@H](C)C(=O)[C@@H](C)[C@H](O)[C@@H](C)C=CC(=O)O[C@@H]2[C@@H](C)[C@H](CC1)O[C@]1(CC[C@H](C)[C@H](C[C@@H](C)O)O1)[C@H]2C
active: Potency [1] 10.5 µM | Potency [9] 0.0059 µM | Potency [5] 0.0296 µM

Cc1nc(-c2ccc(-c3ccc(C(=O)N4CCc5cc6c(cc54)C4(CCN(C)CC4)CO6)cc3)c(C)c2)no1
inactive: Potency [4] | Potency [5] | Potency [6] | Potency [10]

CC(C)(C)c1cc(C=C(C#N)C#N)cc(Br)c1O
active: Potency [4] 13.2 µM | Potency [5] 16.6 µM

CC=C(C)C(=O)N[C@@H](c1ccccc1)[C@@H](O)C(=O)O[C@H]1C[C@@]2(O)[C@@H](OC(=O)c3ccccc3)[C@@H]3[C@]4(OC(C)=O)CO[C@@H]4C[C@H](O)[C@@]3(C)C(=O)[C@H](OC(C)=O)C(=C1C)C2(C)C
inactive: Potency [4] | Potency [1] | Potency [2] | Potency [5] | Potency [6] | Potency [10]

CC(=O)O[C@@]12CO[C@H]1C[C@H](O)[C@@]1(C)C(=O)[C@H](O)C3=C(C)[C@@H](O)C[C@@](O)([C@@H](OC(=O)c4ccccc4)[C@@H]21)C3(C)C
active: Potency [2] 2.96 µM | Potency [6] 10.5 µM | Potency [10] 7.43 µM
inactive: Potency [1]

CC(=Cc1csc(C)n1)[C@@H]1C[C@H]2O[C@@H]2CCC[C@H](C)[C@@H](O)[C@@H](C)C(=O)C(C)(C)[C@@H](O)CC(=O)O1
inactive: Potency [1] | Potency [5] | Potency [3] | Potency [6] | Potency [10]

NC1=NC(=O)N2CC12 (stereo not drawn)
inactive: Potency [3] | Potency [6]
active: Potency [7] 10.5 µM | Potency [5] 9.35 µM

O=C(NCC1CCOCC1)c1cnc(Nc2ccc(Cl)cc2Cl)nc1C(F)(F)F
inactive: Potency [1]
active: Potency [9] 20.9 µM | Potency [5] 4.69 µM | Potency [6] 3.32 µM

CN[C@@H]1Cc2cccc3[nH]c(=O)n(c23)C1
active: Potency [9] 5.26 µM
inactive: Potency [1] | Potency [5] | Potency [3] | Potency [10]

C[C@](O)(COc1ccc(C#N)cc1)C(=O)Nc1ccc(C#N)c(C(F)(F)F)c1
inactive: Potency [3]

C[C@]12CC[C@@H]3[C@@H](CCC4=CC(=O)CC[C@@H]43)[C@@H]1CC[C@@H]2OC(=O)CCc1ccccc1
inactive: Potency [3] | Potency [6]

C=CCON=C(C[C@H]1O[C@@H]2O[C@]3(C)CC[C@@H]4[C@H](C)CC[C@@H]([C@H]1C)[C@@]24OO3)[C@H]1O[C@@H]2O[C@]3(C)CC[C@H]4[C@H](C)CC[C@@H]([C@@H]1C)[C@@]24OO3
active: Potency [4] 0.372 µM | Potency [1] 0.264 µM | Potency [9] 0.187 µM | Potency [2] 0.235 µM | Potency [5] 0.148 µM | Potency [3] 0.187 µM | Potency [6] 0.526 µM

CC(=Cc1csc(C)n1)[C@@H]1C[C@H]2O[C@]2(C)CCC[C@H](C)[C@@H](O)[C@@H](C)C(=O)C(C)(C)[C@@H](O)CC(=O)O1
inactive: Potency [9] | Potency [2] | Potency [5] | Potency [3] | Potency [6]
active: viability [8] 80.2%
